# Laboratory results from PubChem BioAssay AID743360 (Molecular Libraries Program, Specialized Chemistry Center, …, 2014).
# Several values for one entry are separate records, joined by “and”; a condition that tells them apart may be missing. Equal entries are not always repeated. Values without a mark were called inactive. Activity calls are given as the source filed them.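 How the source made its calls: active means calcium retention capacity relative to untreated control above about 1.1 ratio (limit read from the data); inactive means the rest.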
# Assay: mitochondrial Ca2+ retention capacity increase – biochemical, dry powder samples, uHTS hits, Calcium Green-5N, dose response (AID 743360)
# Settings: isolated mitochondria, Ca retention capacity
row,SMILES,CRC/CRC0 ratio at 12.5 uM (higher = more inhibition)
1,CN1CCN(c2ccccc2NC(=O)c2ccc(OCc3ccccc3)cc2)CC1,1.24 (active)
2,CN1CCN(CCc2ccc(NS(=O)(=O)c3cc(Cl)cc(Cl)c3)cc2)CC1,1.09
3,COc1ccc(Cl)cc1C(=O)Nc1ccc(CCN2CCNCC2)cc1,1.31 (active)
4,COc1ccc(Cl)c(C(=O)Nc2ccc(CCN3CCOCC3)cc2)c1,> 1
5,O=C(Nc1ccccc1OCc1ccccc1)c1cc(-c2cccc(O)c2)on1,1.14 (active)
6,COc1ccc(Cl)c(C(=O)Nc2ccc(CN3CCN(C)CC3)cc2)c1,> 1
7,COc1ccc(Cl)cc1C(=O)Nc1ccc(CN2CCN(C(=O)OC(C)(C)C)CC2)cc1,1.33 (active)
8,CC(C)c1cc(C(=O)Nc2ccc(F)cc2F)no1,1.09
9,O=C(Nc1ccc(CN2CCCCC2)cc1)c1cccc(Cl)c1,1.16 (active)
10,CCc1ccccc1NC(=O)c1cc(-c2ccccc2)on1,> 1
11,CN1CCN(CCc2ccc(NS(=O)(=O)c3ccc(F)c(Cl)c3)cc2)CC1,1.08
12,O=C(Nc1ccccc1C(F)(F)F)c1cc(-c2ccccc2)on1,> 1
13,CCN(C(=O)c1cc(Cl)ccc1OC)c1ccccc1,> 1
14,CN1CCN(c2ccc(NS(=O)(=O)c3cccc(Cl)c3)cc2)CC1,1.05
15,COc1ccc(Cl)cc1C(=O)Nc1ccccc1,1.07
16,COc1ccc(Cl)c(C(=O)Nc2ccc(CCN3CCN(C)CC3)cc2)c1,> 1
17,COc1ccc(C(=O)CCN2CCCC(C)C2)cc1 (stereo not drawn),1.07

row,SMILES,CRC/CRC0 ratio at 12.5 uM (higher = more inhibition)
1,COc1ccc(Cl)c(C(=O)Nc2ccc(CCN3CCN(C(=O)OC(C)(C)C)CC3)cc2)c1,1.11 (active)
2,O=C(Nc1ccc(CN2CCCCC2)cc1)c1cc(OCc2ccccc2)ccc1Cl,2.26 (active)
3,O=C(Nc1cc(Cl)ccc1Cl)c1cc(-c2cccc(O)c2)on1,4.67 (active)
4,CN1CCN(CCc2ccc(NS(=O)(=O)c3cccc(Cl)c3)cc2)CC1,> 1
5,O=S(=O)(Nc1ccc(CN2CCCCC2)cc1)c1cccc(Cl)c1,1.03
6,O=C(Nc1cccc(Cl)c1)c1cc(-c2ccc(Cl)cc2)on1,> 1
7,CN1CCN(c2ccc(NS(=O)(=O)c3ccc(F)c(Cl)c3)cc2)CC1,1.08
8,O=C(Nc1ccc(CN2CCCCC2)cc1)c1ccc(Cl)c(OCc2ccccc2)c1,21.3 (active)
9,O=C(Nc1ccc(CN2CCCCC2)cc1)c1cc(Cl)cc(OCc2ccccc2)c1,22.7 (active)
10,O=C(Nc1ccc(Cl)cc1)c1cc(-c2cccc(O)c2)on1,3.44 (active)
11,O=C(Nc1cccc(Cl)c1)c1cc(-c2cccc(O)c2)on1,5.47 (active) and 7.74 (active)
12,COc1ccc(Cl)cc1C(=O)Nc1ccc(CCN2CCN(C)CC2)cc1,1.37 (active)
13,O=C(Nc1ccc(N2CCCCC2)cc1)c1cccc(OCc2ccccc2)c1,1.01
14,COc1ccc(Cl)cc1C(=O)Nc1ccc(N(C)C)cc1,1.18 (active)
15,COc1ccc(NC(=O)c2cc(-c3ccc(Cl)cc3)on2)cc1Cl,> 1
16,CN1CCN(Cc2ccc(NS(=O)(=O)c3cc(Cl)cc(Cl)c3)cc2)CC1,1.1
